Design in all cases: scale not given: direction of the effect not stated beside the values
Test [1] concerns the target Protein translocase subunit SecA (Escherichia coli (strain K12)) (UniProt P10408). Put plainly: Assay to Identify E. coli SecA ATPase Inhibitors. In kind it is functional. The note with it: 30 µM.
Test [2] deals with T1, Ubiquitin-activating enzyme e1, putative (Leishmania donovani (strain BPK282A1)) (UniProt E9BSI1).
T1 sequence (whole entry): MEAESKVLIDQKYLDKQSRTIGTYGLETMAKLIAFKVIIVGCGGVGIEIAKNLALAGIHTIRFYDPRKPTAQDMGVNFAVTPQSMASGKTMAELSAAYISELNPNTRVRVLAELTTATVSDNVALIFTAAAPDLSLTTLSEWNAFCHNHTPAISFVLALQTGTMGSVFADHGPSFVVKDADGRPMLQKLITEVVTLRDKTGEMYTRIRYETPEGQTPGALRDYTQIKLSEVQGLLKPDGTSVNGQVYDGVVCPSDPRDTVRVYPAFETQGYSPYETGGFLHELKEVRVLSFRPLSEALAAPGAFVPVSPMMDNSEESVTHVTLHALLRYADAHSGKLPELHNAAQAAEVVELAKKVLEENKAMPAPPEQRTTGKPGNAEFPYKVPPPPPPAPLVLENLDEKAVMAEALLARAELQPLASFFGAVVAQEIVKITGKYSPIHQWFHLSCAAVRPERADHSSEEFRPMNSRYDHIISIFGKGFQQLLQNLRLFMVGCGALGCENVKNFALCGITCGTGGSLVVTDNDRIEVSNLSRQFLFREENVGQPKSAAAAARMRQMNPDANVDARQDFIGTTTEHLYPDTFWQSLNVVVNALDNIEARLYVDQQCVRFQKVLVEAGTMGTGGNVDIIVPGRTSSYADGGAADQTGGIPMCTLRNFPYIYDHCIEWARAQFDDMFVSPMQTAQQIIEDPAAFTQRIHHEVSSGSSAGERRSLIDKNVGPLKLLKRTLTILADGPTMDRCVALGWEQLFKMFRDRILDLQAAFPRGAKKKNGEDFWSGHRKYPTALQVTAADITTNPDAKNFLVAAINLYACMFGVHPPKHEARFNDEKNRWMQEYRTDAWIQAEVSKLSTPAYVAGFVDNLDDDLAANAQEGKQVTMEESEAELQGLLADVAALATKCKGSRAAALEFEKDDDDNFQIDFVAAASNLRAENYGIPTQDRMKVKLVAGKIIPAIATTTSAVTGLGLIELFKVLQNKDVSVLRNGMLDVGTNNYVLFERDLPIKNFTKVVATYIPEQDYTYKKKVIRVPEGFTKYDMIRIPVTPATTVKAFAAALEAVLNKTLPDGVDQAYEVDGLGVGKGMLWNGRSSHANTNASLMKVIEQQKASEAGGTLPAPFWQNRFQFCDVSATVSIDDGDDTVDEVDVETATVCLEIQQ
In words: Leishmania donovani Ubiquitin Activating Enzyme (LdE1). The test is classed as functional. The note with it: 30 µM.

Test [3] deals with Sialic acid-binding Ig-like lectin 9 (Homo sapiens) (UniProt Q9Y336). In words: Hs-Siglec9 ALPHAscreen SOP 20170721. The note with it: 10 µM. A general note: Bead proximity is the source of the signal in Alpha formats.
Sequence of Sialic acid-binding Ig-like lectin 9 (Homo sapiens) (Q9Y336 whole entry): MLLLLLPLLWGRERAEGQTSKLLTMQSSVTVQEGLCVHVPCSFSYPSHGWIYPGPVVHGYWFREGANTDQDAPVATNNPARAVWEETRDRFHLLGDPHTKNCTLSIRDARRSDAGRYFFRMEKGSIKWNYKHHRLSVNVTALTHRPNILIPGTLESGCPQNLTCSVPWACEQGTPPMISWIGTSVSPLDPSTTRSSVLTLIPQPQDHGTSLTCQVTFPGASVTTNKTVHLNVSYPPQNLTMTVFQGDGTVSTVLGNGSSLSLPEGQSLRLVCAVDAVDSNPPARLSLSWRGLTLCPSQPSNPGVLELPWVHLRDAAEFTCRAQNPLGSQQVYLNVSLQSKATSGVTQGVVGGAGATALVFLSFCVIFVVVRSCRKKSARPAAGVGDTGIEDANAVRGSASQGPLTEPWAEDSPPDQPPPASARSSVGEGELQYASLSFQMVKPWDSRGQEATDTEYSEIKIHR
For test [4], the system named is Trypanosoma cruzi. Put plainly: Trypanosoma cruzi phosphomannomutase and mannose-1-phosphate guanylyltransferase assay. The test is classed as functional. The note with it: 10 µM.
Test [5] deals with T2, Arginase-2, mitochondrial (Homo sapiens) (UniProt P78540).
T2 sequence (whole entry): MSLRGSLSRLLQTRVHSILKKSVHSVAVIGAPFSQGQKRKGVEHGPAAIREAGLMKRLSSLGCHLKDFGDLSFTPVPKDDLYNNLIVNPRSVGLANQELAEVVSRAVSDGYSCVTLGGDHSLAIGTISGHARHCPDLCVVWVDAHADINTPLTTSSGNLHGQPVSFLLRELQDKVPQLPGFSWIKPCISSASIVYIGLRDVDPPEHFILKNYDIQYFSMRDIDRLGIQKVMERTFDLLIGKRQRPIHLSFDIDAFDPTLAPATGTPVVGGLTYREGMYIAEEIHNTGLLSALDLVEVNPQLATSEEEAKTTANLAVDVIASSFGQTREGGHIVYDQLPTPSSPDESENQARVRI
In words: in vitro enzyme assay to detect the production of urea directly proportional to the activity of Arginase II. Also: in the data most compounds retested in dose-response had high values. The note with it: 33.3 µM. The test is classed as functional.

Test [6] concerns the target T3, Proteasome subunit beta (Trypanosoma cruzi) (UniProt O96673).
T3 sequence (whole entry): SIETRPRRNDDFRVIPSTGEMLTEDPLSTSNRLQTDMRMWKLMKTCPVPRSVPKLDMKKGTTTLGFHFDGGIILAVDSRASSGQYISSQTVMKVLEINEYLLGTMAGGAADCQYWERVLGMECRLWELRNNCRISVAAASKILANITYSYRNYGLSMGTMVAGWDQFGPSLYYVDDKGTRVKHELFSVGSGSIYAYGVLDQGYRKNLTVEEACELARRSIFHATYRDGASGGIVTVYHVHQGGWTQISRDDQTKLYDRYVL
In words: Trypanosoma cruzi proteasome chymotrypsin-like activity (TcProtChymo) assay. Also: in the data most compounds retested in dose-response had high values. In kind it is functional. As to conditions: 9.37 µM.

Test [7] is filed under the species Homo sapiens. Put plainly: To identify inhibition of the IFN signalling (Jak-Stat) pathway via expression of an eGFP reporter gene under the control of an IFN-stimulated response element (ISRE) containing MxA promoter. The test is classed as functional. The note with it: 30 µM. (In general: Reporter assays use an easily measured gene product as a stand-in for the process of interest.)

Test [8] concerns the target T4, Tyrosyl-tRNA synthetase, putative (Trypanosoma cruzi (strain CL Brener)) (UniProt Q4DSP6).
T4 sequence (whole entry): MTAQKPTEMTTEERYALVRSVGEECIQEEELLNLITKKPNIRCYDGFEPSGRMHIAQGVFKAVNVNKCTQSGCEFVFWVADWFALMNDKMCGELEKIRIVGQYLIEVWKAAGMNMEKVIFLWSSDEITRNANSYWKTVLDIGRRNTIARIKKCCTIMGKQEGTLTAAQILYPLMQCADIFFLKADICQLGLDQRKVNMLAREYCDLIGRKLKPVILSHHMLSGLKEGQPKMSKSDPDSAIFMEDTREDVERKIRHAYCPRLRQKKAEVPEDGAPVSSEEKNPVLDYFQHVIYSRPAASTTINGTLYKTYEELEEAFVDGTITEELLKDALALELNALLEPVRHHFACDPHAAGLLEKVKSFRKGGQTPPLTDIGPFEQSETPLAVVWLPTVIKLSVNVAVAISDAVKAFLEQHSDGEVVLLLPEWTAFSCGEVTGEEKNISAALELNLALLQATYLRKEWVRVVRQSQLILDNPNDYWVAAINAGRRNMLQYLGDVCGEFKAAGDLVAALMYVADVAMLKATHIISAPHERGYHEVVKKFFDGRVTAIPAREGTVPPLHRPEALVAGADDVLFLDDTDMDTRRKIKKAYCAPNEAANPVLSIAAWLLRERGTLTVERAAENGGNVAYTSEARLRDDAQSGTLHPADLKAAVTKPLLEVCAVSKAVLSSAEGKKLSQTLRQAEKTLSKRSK
In words: Trypanosoma cruzi tyrosyl tRNA synthetase (TcYRS) _High Tyrosine SOP. Also: in the data most compounds retested in dose-response had high values. The note with it: 30 µM. In kind it is functional.

Test [9] concerns the target T4, Tyrosyl-tRNA synthetase, putative (Trypanosoma cruzi (strain CL Brener)). Put plainly: Trypanosoma cruzi tyrosyl tRNA synthetase (TcYRS) SOP. In kind it is functional. The note with it: 30 µM.
In test [10] the target is Chromo domain-containing protein 1 (Saccharomyces cerevisiae (strain ATCC 204508 / S288c) (Baker's yeast)) (UniProt P32657). Put plainly: ScCHD-1 Enzyme Inhibition Assay. Also: in the data most compounds retested in dose-response had high values. In kind it is functional. As to conditions: 30 µM.
Sequence of Chromo domain-containing protein 1 (Saccharomyces cerevisiae (strain ATCC 204508 / S288c) (Baker's yeast)) (P32657 whole entry, the tested form may be a part): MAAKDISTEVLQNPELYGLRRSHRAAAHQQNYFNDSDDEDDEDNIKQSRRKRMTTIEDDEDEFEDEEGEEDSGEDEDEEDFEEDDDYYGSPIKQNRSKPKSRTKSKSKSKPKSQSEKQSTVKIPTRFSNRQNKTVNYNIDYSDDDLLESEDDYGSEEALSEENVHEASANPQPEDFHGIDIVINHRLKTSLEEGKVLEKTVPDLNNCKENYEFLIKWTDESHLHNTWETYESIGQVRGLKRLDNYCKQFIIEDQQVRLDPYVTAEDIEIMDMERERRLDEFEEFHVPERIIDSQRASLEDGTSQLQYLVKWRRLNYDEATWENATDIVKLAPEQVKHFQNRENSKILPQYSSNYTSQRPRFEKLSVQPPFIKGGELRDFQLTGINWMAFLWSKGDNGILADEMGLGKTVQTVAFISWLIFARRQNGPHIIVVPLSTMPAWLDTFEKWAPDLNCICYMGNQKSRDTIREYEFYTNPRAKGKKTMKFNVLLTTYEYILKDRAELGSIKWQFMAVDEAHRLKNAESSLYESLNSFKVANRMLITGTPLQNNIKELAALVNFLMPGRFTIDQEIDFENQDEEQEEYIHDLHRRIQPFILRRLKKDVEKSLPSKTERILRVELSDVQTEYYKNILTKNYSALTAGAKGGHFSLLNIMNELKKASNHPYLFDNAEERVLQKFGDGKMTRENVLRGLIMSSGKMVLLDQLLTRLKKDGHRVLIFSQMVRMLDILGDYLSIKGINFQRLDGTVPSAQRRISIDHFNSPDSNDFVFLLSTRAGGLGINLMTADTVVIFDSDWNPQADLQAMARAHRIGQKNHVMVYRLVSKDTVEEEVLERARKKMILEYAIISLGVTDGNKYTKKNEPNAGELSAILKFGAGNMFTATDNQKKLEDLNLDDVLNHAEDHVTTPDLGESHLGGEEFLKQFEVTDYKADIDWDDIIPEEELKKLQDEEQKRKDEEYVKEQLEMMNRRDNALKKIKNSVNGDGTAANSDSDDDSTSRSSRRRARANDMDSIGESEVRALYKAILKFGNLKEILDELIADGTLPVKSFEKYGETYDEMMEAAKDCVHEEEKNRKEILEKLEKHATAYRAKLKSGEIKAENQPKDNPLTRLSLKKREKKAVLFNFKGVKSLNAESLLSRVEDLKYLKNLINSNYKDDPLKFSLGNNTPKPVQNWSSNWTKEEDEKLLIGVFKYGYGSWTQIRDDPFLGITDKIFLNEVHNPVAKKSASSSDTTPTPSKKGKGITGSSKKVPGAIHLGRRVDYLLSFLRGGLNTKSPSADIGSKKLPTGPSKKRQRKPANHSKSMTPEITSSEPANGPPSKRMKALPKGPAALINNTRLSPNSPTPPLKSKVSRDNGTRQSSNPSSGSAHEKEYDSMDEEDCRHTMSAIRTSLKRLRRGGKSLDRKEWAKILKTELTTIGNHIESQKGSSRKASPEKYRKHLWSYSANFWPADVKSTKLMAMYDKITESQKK

For part of these data: Entries with a potency or affinity are not part of this list.

Sequence of Protein translocase subunit SecA (Escherichia coli (strain K12)) (P10408 whole entry): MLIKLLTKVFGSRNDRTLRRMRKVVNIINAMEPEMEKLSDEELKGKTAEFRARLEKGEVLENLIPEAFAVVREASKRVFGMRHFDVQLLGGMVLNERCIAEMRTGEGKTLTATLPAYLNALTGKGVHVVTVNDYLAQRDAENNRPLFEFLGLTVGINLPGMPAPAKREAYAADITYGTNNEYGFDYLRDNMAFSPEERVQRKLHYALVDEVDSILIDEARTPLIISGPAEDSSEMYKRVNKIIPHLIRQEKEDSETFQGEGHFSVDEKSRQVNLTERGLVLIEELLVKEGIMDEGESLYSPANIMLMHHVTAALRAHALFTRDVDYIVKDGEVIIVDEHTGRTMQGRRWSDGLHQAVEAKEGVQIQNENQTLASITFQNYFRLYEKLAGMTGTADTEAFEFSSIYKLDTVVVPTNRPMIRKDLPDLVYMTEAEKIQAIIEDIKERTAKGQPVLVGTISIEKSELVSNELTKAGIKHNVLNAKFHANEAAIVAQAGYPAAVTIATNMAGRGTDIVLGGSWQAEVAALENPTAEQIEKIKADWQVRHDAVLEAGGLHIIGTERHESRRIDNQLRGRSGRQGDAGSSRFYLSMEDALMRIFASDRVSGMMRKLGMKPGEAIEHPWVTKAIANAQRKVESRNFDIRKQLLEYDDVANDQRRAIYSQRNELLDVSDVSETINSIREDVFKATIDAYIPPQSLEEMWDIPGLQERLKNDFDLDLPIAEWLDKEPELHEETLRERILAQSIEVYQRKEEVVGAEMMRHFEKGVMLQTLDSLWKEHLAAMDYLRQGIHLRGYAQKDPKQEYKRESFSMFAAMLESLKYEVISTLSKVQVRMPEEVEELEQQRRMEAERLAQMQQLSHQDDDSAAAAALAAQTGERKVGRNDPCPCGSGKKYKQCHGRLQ

In the case of `O=C(NCCn1nc2ccccn2c1=O)c1cccc2[nH]ncc12`, the Percent Effect in [1] is -1.51%; in test [2], 20.5%; in test [3], -7.98%; in [4] it was 6.29%; in [5], -3.69%; in test [6], 21.9%. The Percent Effect was 13.6% in test [7], 4.31% in [8], 22.9% in [9] and -8.5% in test [10].

Turning to `CC(C)CN1CCN(C)C2(CCN(Cc3ccsc3)CC2)C1=O`, the Percent Effect was -3.52% in test [1]; 6.49% in [2]; -3% in [3]; 0.188% in test [4]; 1.83% in test [5]; -2.49% in test [6]. Besides, the Percent Effect was -6.74% in [7], 7.73% in test [8], 10% in test [9] and 1.23% in [10].

With `CN(Cc1nnc(-c2ccco2)o1)C1CCCN(c2cccnn2)C1` (stereo not given), the Percent Effect in test [1] is 2.65%; in test [2], 10.3%; in test [3] it was -14.4%; in test [4] it was -2.91%; in test [5] it was -0.82%; in [6] it was 28.4%. The Percent Effect stood at 30.2% in test [7], 3.35% in test [8], 8.43% in [9] and 1.33% in test [10].

In the case of `Cc1ccccc1N1CC2(CCN(S(=O)(=O)C3CC3)C2)CC1=O` (stereo not given), the Percent Effect was 0.787% in [1]; 16.9% in test [2]; -5.74% in test [3]; -5.07% in test [4]; 4.57% in [5]; 17.4% in test [6]. Also, the Percent Effect in [7] was 11.8%; in test [8], 3.87%; in [9], 10%; in test [10], -8.76%.

With `O=C(NCCOc1ccc2c(c1)CCC2)N1CCS(=O)(=O)CC1`, the Percent Effect is -6.68% in test [1]; 2.56% in test [2]; -7.49% in [3]; -1.78% in test [4]; -0.82% in test [5]; 1.28% in test [6]. In addition, the Percent Effect in test [7] was 23.2%; in test [8] it was -1.44%; in [9] it was -1.21%; in test [10], -2.29%.

On to `CCOc1ncccc1NC(=O)NC1CCN(S(C)(=O)=O)CC1`, for which the Percent Effect in test [1] was -4.68%; in test [2], 2.6%; in test [3], -7.28%; in test [4], -6.34%; in test [5] it was -6.76%; in [6], 8.25%. Also, the Percent Effect in test [7] is 25.1%; in test [8] it was 0.98%; in test [9], 4.71%; in test [10] it was -11.6%.

On to `CN(C)Cc1ccc(C2CCCCN2C(=O)c2cc(C3CC3)n[nH]2)cc1` (stereo not given), for which the Percent Effect in test [1] was -11.5%; in [2] it was -2.7%; in test [3] it was 0.279%; in test [4], -2.23%; in test [5] it was -1.05%; in test [6] it was 11.3%. For the same compound, the Percent Effect is 19.7% in test [7], 5.85% in test [8], 9.76% in [9] and -0.312% in [10].

With `O=S(=O)(CCNC1CCc2ncnn2C1)c1ccccc1` (stereo not given), the Percent Effect in [1] was -0.316%; in test [2] it was 0%; in test [3], 9.36%; in test [4], 0.746%; in test [5], -1.43%; in test [6], 5.09%. In addition, the Percent Effect was 0.944% in test [7], 1.96% in [8], 4.71% in test [9] and 5.51% in [10].

`Cc1ccc(C#N)cc1NC(=O)NC1CCCN(c2ncccn2)C1` (stereo not given): the Percent Effect is -5.74% in test [1]; 15.6% in test [2]; 3.91% in test [3]; -2.98% in test [4]; 1.02% in test [5]; -1.4% in [6]. The Percent Effect in [7] was 20.9%; in test [8], 3.92%; in test [9] it was 18.8%; in test [10] it was -8.47%.

As to `Cn1cnc2c1CCN(CCCc1ccccc1)C2`, the Percent Effect in test [1] is -5.94%; in test [2], 2.67%; in [3], 4.07%; in [4], 5.62%; in [5], -3.55%; in [6], 4.16%. Moreover, the Percent Effect is 23.4% in [7], 7.89% in test [8], 12.8% in [9] and -10.6% in test [10].

Regarding `Cc1nsc(NC(=O)N2CCN(Cc3ccc(F)cc3)C(=O)C2)n1`, the Percent Effect in [1] is -3.7%; in test [2], -10.8%; in test [3], -0.0827%; in test [4], -0.291%; in test [5], 3.85%; in [6], 4.45%. The Percent Effect in [7] was found to be 5.1%; in test [8], 2.66%; in [9], 2.44%; in test [10], 3.97%.

Take `CC(NC(=O)c1cc(Br)c2c(c1)OCCO2)C(N)=O` (stereo not given): the Percent Effect is -7.52% in test [1]; 18.7% in test [2]; 6.37% in test [3]; 5.82% in [4]; -3.55% in test [5]; 17.9% in [6]. Moreover, the Percent Effect in test [7] came out at 0.842%; in [8], 2.63%; in test [9], 10.3%; in [10], 77.7%.

These data come from ChEMBL document CHEMBL3988442, “University of Dundee, Small-Polar-MMV Screening Library” (2021).
